Sm TGR block: S. mansoni TGR enzyme inhibition; Q962Y6; purified TGR, DTNB reduction, TNB absorbance 405 nm; Potency, µM (highest dose often 114 µM), for inactives: at the highest dose activity change, negative = inhibition, hits mostly inhibitors; 360,000 tested, 3% active; note: % is set by controls: 0 for no effect and ±100 for the full control effect; nearly all actives have a fitted effect of over 60% in size
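TGR 20 nM + NADPH 100 uM (dispensed conc.), cpd preinc 15 min RT; start with NADPH (500 uM addition) then DTNB (15 mM addition). Kinetic TNB absorbance, 405 nm filter. Four-parameter Hill fit across titration.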
Pf growth 96h: inhibits malaria parasite growth, 96 h; AID 504834; Potency, µM (highest dose often 28.7 µM), inactives show top-dose activity change, negative = inhibition, actives largely listed as inhibitors; P. falciparum luciferase reporter growth, 96 h; 320,000 tested, 6.9% active; note: % is set by controls: 0 for no effect and ±100 for the full control effect
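Two-generation exposure (96 h) targets delayed-death phenotype. Reporter parasites carrying integrated firefly luciferase, in red cells at 2% hematocrit and 0.05% parasitemia final, kept at 37 C, 5% CO2; luminescence loss indicates inhibition.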
AmpC inh no detg: inhibitors of E. coli AmpC beta-lactamase without detergent; P00811; AmpC nitrocefin hydrolysis, absorbance 480 nm, 0.0001% Triton; Potency, µM (top dose mostly 57.1 µM), without a hit: at the highest dose activity change, negative = inhibition, hits mostly inhibitors; 330,000 tested, 0.52% active;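 note: plate controls were no compound for no effect and no enzyme for full effect; nearly all actives have a fitted effect of over 20% in size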
Target sequence (P00811 whole entry, looked up): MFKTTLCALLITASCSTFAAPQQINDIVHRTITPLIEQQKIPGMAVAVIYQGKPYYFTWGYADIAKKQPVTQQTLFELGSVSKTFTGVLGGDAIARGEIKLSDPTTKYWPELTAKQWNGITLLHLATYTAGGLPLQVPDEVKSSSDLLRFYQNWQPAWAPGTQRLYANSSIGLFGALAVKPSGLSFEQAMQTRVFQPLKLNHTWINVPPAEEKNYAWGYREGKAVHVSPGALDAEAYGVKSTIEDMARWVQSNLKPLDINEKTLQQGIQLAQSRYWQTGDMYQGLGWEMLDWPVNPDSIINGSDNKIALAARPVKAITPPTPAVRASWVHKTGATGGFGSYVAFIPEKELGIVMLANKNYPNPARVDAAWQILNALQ
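AmpC (5.3 nM in the dispensed reagent) in 20 mM phosphate pH 7.0 with 0.01% (detergent screen) or 0.0001% Triton X-100 was preincubated with compounds for 15 min at room temperature. Nitrocefin was then added from an 800 uM solution, and hydrolysis was followed at 480 nm.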
Pf growth 48h: P. falciparum growth inhibition at 48 hours (one generation); P. falciparum luciferase growth in erythrocytes, 48 h; Potency, µM (doses to about 28.7 µM), for the others: at the top dose activity change, negative = inhibition, hits mostly inhibitors; 310,000 tested, 5.9% active; note: % is set by controls: 0 for no effect and ±100 for the full control effect
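A one-generation exposure of luciferase-tagged malaria parasites in RPMI 1640/Albumax erythrocyte culture, 37 C and 5% CO2. Inhibition is inferred from decreased luminescence after adding detection reagent.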
AmpC inh detg: blocks E. coli AmpC beta-lactamase in detergent assay; P00811; Potency, µM (top dose mostly 114 µM), without a hit: at the top dose activity change, negative = inhibition, usual class: inhibitors; 370,000 tested, 0.041% active; AmpC hydrolysis of nitrocefin, absorbance 480 nm, 0.01% Triton;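 note: 0% = no-compound wells and -100% = no-enzyme wells; nearly all actives have a fitted effect of over 25% in size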
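20 mM phosphate pH 7.0 + 0.01% (detergent screen) or 0.0001% Triton X-100; 5.3 nM AmpC reagent; cpd preinc 15 min RT; nitrocefin (800 uM stock) to start; A480 q20 s × 4 min; Activity was normalised to no-enzyme and no-compound control wells.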
SARS PLP yeast: SARS-CoV PLP inhibition in yeast | S. cerevisiae expressing SARS-CoV PLpro, growth rescue | Potency, µM (doses to about 32.9 µM), for the others: at the top dose activity, positive = growth rescue, actives largely listed as activators | 330,000 tested, 0.19% active | AID 485353; calls by dose curve; note: 0% is about no effect; nearly all actives have a fitted effect of over 55% in size
The depositor's hits bear a star; i = inactive; ? = inconclusive; / = no result shown; [ ] = another dose, or the depositor's remark. This is a sample that favours compounds with a hit; in the whole collection about 12% have one here. Unless noted, calls come from the whole dose curve; as a rule, active = well fitted curve in the direction sought with a large enough effect; inconclusive = small, poorly fitted or top-dose-only effect, or another doubt; inactive = no such curve, though single readings can be large; an effect the other way counts as inactive or inconclusive. Potency is the fitted concentration of half-maximal effect.

SMILES	Sm TGR block	Pf growth 96h	AmpC inh no detg	Pf growth 48h	AmpC inh detg	SARS PLP yeast
COc1ccc(C(=O)NCC(c2ccco2)N(C)C)cc1S(=O)(=O)NCc1ccc(Cl)cc1 (centres undefined)	?	?	-11.0%	?	5.7%	5.1%
CCCCN(C(=O)CSc1ncn[nH]1)c1c(N)n(Cc2ccccc2)c(=O)[nH]c1=O	1.3%	-1.6%	-2.7%	3.3%	2.4%	7.8%
COc1ccc(C(=O)CC2(O)C(=O)N(CCc3ccccc3)c3ccc(Br)cc32)cc1OC (centres undefined)	4.8%	/	/	/	-2.6%	/
Cc1cc(F)ccc1NC(=O)CS(=O)(=O)c1cccc2nsnc12	-5.0%	/	/	/	-4.1%	/
Cc1ccc(NS(=O)(=O)c2ccc(Br)s2)nc1	15.8µM*	-0.2%	1.7%[2.29 µM]	29.1%	-4.7%	4.2%
Cc1cc(C)c2c(=O)cc(C(=O)Nc3ccc(S(=O)(=O)Nc4onc(C)c4C)cc3)oc2c1	-7.2%	/	/	/	-7.9%	/
COc1ccc(OC)c(S(=O)(=O)NCCc2csc3nc(-c4ccccc4)nn23)c1	0.0%	/	/	/	-2.4%	/
COc1ccccc1N1CCN(CCN2C(=O)C3CCCN3C2=O)CC1 (centres undefined)	-27.8%	?	-8.6%	20.1%	?	3.5%
CCOC(=O)c1ccccc1NC(=O)c1cc2c(s1)-c1ccccc1SC2	-0.2%	/	/	/	-1.4%	/
COc1ccc(C2(c3ccc(OC)cc3)NC(=O)N(CC(=O)NC3CCCC3)C2=O)cc1	-0.6%	13.9%	-1.7%	5.9%	-16.0%	0.0%
CN1C(=O)/C(=C\c2ccccc2)Sc2ccc(C(=O)N3CCN(c4ccccn4)CC3)cc21	-12.6%	?	51.9%	?	-1.0%	6.2%
CCC1CN(C(=O)Nc2ccc(C)c(F)c2)c2ccccc2S1 (centres undefined)	-1.8%	/	/	/	-2.9%	/
COc1cc2nc(SCC(=O)Nc3cccc(C)c3)n3nc(-c4ccccc4)nc3c2cc1OC	-7.5%	/	/	/	-0.8%	/
COc1cccc(NC(=O)CN2C(=O)NC3(CCCc4ccccc43)C2=O)c1 (centres undefined)	0.1%	4.65µM*	-29.0%	-21.0%	?	-4.5%
CN1CC(=O)N2C(Cc3c([nH]c4ccccc34)[C@H]2c2ccc3c(c2)OCO3)C1=O (some centres undefined)	/	?	/	-6.2%	/	/
Oc1ccc(/C=N/N(c2ccccc2)c2ccccc2)c(O)c1O	39.8µM*	22.8%	28.2µM*	?	3.7%	1.2%
S=C1CSc2ccccc2N1	4.1%	?	-24.0%	-18.2%	-4.2%	-1.3%
CCOc1ccccc1N(CC(=O)Nc1ccccc1C(=O)N1CCOCC1)S(C)(=O)=O	3.0%	10.4µM*	1.0%	3.2%	3.5%	2.4%
S=C(NCCc1ccccc1)N1CCN(C(c2ccccc2)c2ccccc2)CC1	?	?	-31.6%	9.28µM*	?	-5.9%
CCCCC(=O)Nc1nc2ccc3nc(C)sc3c2s1	-8.2%	10.4µM*	128.5%	?	-6.0%	-15.9%
Cn1c(-c2ccccc2)cc(=O)c2ccccc21	-17.5%	23.0%	-8.0%	11.4%	-9.4%	-16.6%
CC1=C/C(=C/N(C)C)C(=O)O1	20µM*	20.5%	-5.7%	i	?	-1.1%
C#CCOCCOCCOCCNc1nc(N2CCN(C(=O)CCCCCCCCCCNC(=O)[C@H](CCCCN)n3cc(C)nn3)CC2)nc(N2CCN(C(=O)CCCCCCCCCCNC(=O)[C@@H]([C@H](C)O)n3cc(C)nn3)CC2)n1	-2.4%	1.17µM*	235.3%	2.08µM*	4.7%	7.7%
COc1cc2c(cc1NC(=O)C(C)N1CCN(S(=O)(=O)c3ccc(C)c(C)c3)CC1)oc1ccccc12 (centres undefined)	0.0%	3.29µM*	-11.3%	/	-14.4%	-0.8%
COc1cccc(CNC(=O)c2ccc(CN3CC(=O)N4CCCCC4C3=O)cc2)c1 (centres undefined)	-1.4%	/	/	/	14.4%	/
SMILES	Sm TGR block	Pf growth 96h	AmpC inh no detg	Pf growth 48h	AmpC inh detg	SARS PLP yeast
COC(=O)C1=C(C)N(Cc2ccccc2)C(=NCc2ccccc2)N[C@H]1c1ccccc1	-3.7%	1.69µM*	41.8%	?	-1.1%	-6.9%
O=C(CCNc1cccc(Cl)c1)c1cccs1	5.62µM*	44.0%	-26.4%	-5.3%	0.6%	-20.0%
CCCc1nc(NCC2CCCO2)c2nnn(Cc3ccccc3)c2n1 (centres undefined)	-4.4%	22.5%	-15.0%	14.7µM*	-4.8%	-10.2%
COc1cccc(N=Nc2ccc(O)c3ncccc23)c1	-19.2%	?	-40.4%	?	?	4.9%
C[C@@]12CCC3[C@@](CCC4[C@@]3(C)CCC[C@@]4(C)C(=O)N3CCOCC3)(CC1=O)C2 (some centres undefined)	/	/	161.2%	/	/	0.5%
CC(C)[C@H](NC(=O)[C@H](CC(=O)O)NC(=O)[C@H](CCCCN)NC(=O)[C@@H](N)CCCN=C(N)N)C(=O)N[C@@H](Cc1ccc(O)cc1)C(=O)O	-10.2%	-11.4%	?	4.8%	-4.1%	6.5%
CCN(CC)c1nc(N2CCOCC2)c(C#N)c2c1CN(C)CC2	2.9%	10.4µM*	-8.3%	?	?	1.8%
Cc1ccc(S(=O)(=O)Cc2nc(-c3ccc(C(=O)NCc4ccccc4)cc3)oc2C)cc1	31.6µM*	/	/	/	-8.4%	/
O=C(Nc1ccccn1)C1COc2ccccc2O1 (centres undefined)	2.4%	5.86µM*	-13.1%	50.6%	-1.7%	10.9%
CC(=N\NC(=O)c1ccc([N+](=O)[O-])cc1)/C(=N/O)C(=O)Nc1ccccc1	1.6%	53.8%	-15.8%	?	?	-5.0%
Cc1ccc(Nc2nc(Cl)nc(NC3CCCCC3)n2)cc1	-2.2%	20.7%	-58.4%	36.5%	-10.4%	-1.0%
CC(=O)Nc1sc2c(c1C(c1ccc(F)cc1)N1CCOCC1)CCCC2 (centres undefined)	?	1.17µM*	174.6%	/	-4.3%	-11.2%
Cc1cc(=O)[nH]c2ccc(S(=O)(=O)NC3CCCCC3)cc12	-17.5%	10.4µM*	-26.9%	0.0%	-15.3%	4.3%
CCCCn1c(N)c(N(CCC(C)C)C(=O)CCN2C(=O)C3CC=CCC3C2=O)c(=O)[nH]c1=O (centres undefined)	3.7%	?	-16.1%	-6.9%	-0.8%	0.5%
COc1ccc(Nc2nnc(SC(C(=O)Nc3cc(C)ccc3C)c3ccccc3)s2)cc1 (centres undefined)	-0.5%	?	-10.8%	?	?	-0.2%
CCCc1cc(NCc2ccccn2)n2nc(C)c(-c3ccccc3)c2n1	0.1%	13.1µM*	43.6%	2.62µM*	-1.8%	-4.5%
O=C(CCl)Nc1ccccc1Sc1ccccc1	?	9.28µM*	-17.7%	/	-6.7%	12.6µM*
CN(C(=O)c1ccc(-c2nn(C)c(=O)c3ccccc23)cc1)C1CCCCC1	6.2%	13.3%	119.3%	11.7µM*	0.6%	-2.8%
Cn1c(=O)c2c(nc(NCc3ccccc3)n2CC(=O)NCc2ccccc2)n(C)c1=O	13.2%	56.2%	-1.2%	-2.4%	-12.6%	-2.6%
OC(CNCc1ccc(F)cc1)(c1ccc(F)cc1)c1ccc(F)cc1	0.8%	13.1µM*	-7.6%	?	0.5%	-1.8%
COc1ccc(S(=O)(=O)N(CC(=O)NC(C)c2ccccc2)c2ccc(C)cc2)cc1OC (centres undefined)	-0.7%	/	/	/	11.1%	/
CN(Cc1ccccc1)C(=O)Cn1ncc2c3ccccc3n(Cc3cccc(Cl)c3)c2c1=O	2.5%	/	/	/	15.7%	/
